In PubChem BioAssay (EPA / NIEHS):
Activity calls are given as the source filed them. How the source made its calls: active means hit-call score of the fitted dose curve at least 0.9, where 1 is the maximum; inconclusive means response in the unintended direction; inactive means score below 0.9.

Assay: Tanguay_ZF_120hpf_ActivityScore_legacy: (Legacy) Oregon State University Tanguay Lab 120 Hour Post-fertilization zebrafish Assay Score for Activity (AID 2283742);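 on AC50: dechorionated Tropical 5D wild-type zebrafish embryos held singly per well; static exposure from 6 hpf until 120 hpf at 28 °C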
Method in brief: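 Embryos are staged, enzymatically dechorionated at 4 hpf, placed individually at 6 hpf, then held in test chemical (0.64% DMSO) at 28C until 120 hpf. Mortality and malformations are scored by brightfield, with non-mortality endpoints skipped for dead embryos.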

Compound	outcome	AC50
CC(C)(C)CC(C)(C)c1ccc(O)cc1	inactive	
O=C(O)C(F)(F)C(F)(F)C(F)(F)C(F)(F)C(F)(F)C(F)(F)F	inactive	
Cc1ccccc1N	inactive	
CCC(C)(C)c1ccc(O)c(C(C)(C)CC)c1	inactive	
CCOP(=S)(OCC)SCSP(=S)(OCC)OCC	inactive	
Oc1cccc2cccnc12		39.6 µM (active)
CCOP(=S)(OCC)Oc1nc(Cl)c(Cl)cc1Cl	inactive	
O=C(O)C(F)(F)C(F)(F)C(F)(F)C(F)(F)C(F)(F)C(F)(F)C(F)(F)C(F)(F)C(F)(F)C(F)(F)F	inactive	
NC(=O)O	inactive	
O=C(Nc1ccc2[nH]ccc2c1)c1cc2cc(F)ccc2n1Cc1cccc(F)c1	inactive	
CCCCCCCCc1ccc(O)cc1	inactive	
CC12CC1(C)C(=O)N(c1cc(Cl)cc(Cl)c1)C2=O (stereo not given)	inactive	
CC(C)(C)c1cc(O)ccc1O		16.8 µM (active)
O=C(O)C(Cl)(Cl)Cl	inactive	
CC(C)(c1ccccc1)c1ccc(O)c(C(C)(C)c2ccccc2)c1	inactive	
